Data reported in PubChem BioAssay AID1259310 (The Scripps Research Institute Molecular Screening Center, 2017).
Hit rate of the full screen: of about 650,000 compounds, about 850 (0.13%) were called active. The full list was thinned out, with actives kept by preference. Values without a mark were called inactive. Rule as the data show it: active = normalized activity above about 1.9%; inactive = the rest.

These compounds were tested against F-box/WD repeat-containing protein 7 (Homo sapiens) (UniProt Q969H0) (assay: FBW7 E3 ligase activators, primary screen, biochemical, AlphaScreen, human (AID 1259310;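 also: purified mutant Fbw7 with reduced substrate affinity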)). Settings: AlphaScreen FBW7–phospho-cyclin E peptide binding, activator screen; at 26.1 µM; active compounds read high.
F-box/WD repeat-containing protein 7 (Homo sapiens), sequence (Q969H0 whole entry, looked up): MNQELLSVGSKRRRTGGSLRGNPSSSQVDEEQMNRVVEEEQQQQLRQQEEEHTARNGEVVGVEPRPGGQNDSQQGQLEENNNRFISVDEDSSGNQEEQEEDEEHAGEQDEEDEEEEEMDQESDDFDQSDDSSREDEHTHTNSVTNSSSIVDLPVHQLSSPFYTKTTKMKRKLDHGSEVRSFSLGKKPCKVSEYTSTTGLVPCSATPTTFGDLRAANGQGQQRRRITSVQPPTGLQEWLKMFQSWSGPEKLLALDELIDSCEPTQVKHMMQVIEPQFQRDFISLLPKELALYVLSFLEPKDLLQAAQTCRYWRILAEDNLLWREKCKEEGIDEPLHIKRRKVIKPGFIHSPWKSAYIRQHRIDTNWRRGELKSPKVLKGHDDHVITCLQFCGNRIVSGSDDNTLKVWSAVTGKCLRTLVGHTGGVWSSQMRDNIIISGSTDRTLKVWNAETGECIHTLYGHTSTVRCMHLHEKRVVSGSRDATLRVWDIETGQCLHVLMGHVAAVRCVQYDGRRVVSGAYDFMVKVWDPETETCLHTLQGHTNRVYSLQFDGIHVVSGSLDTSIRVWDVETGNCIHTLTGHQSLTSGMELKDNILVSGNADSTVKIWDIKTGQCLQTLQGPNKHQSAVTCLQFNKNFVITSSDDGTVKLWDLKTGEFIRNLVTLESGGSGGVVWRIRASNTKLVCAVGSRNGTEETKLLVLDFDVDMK
Work on `CCCCNC(=O)CSc1nnc2c(n1)[nH]c1ccccc12` yielded a normalized activity (activation) of 0.16%. For `C#CCN1C(=O)C(O)(CC(=O)c2ccc(OC)c([N+](=O)[O-])c2)c2ccccc21` (configuration not stated), the normalized activity (activation) was 0.12%. With `COc1cccc(NC(=O)Nc2ccc(-c3cn4c(C)c(C)nnc4n3)cc2)c1` the normalized activity (activation) was 1.87% (active). `CC1CCCN(S(=O)(=O)c2cccc3cccnc23)C1` (configuration not stated) gave a normalized activity (activation) of -0.09%. With `O=C(CNC(=O)OCc1ccccc1)Oc1ccc2c(-c3ccccc3)cc(=O)oc2c1` the normalized activity (activation) was -0.09%. For `COc1cccc2c1OC1(CCN(C(=O)Nc3cccc(F)c3)CC1)OC2`, the normalized activity (activation) was -0.04%. Compound `CNc1cc(-c2ccnc(Nc3ccc(-n4cnc(C)n4)cc3)c2)no1` has a normalized activity (activation) of 0.51%. For `COc1ccc(SCC(=O)NNC(=S)Nc2ccccc2)cc1`, the normalized activity (activation) was 2.07% (active). With `CC(C)CC(C(=O)NC1CCCC1)N(C(=O)c1snc(C(N)=O)c1N)C1CCCC1` (configuration not stated) the normalized activity (activation) was 0.18%. With `COc1ccc(N=C2CCC(O)=C2C(C)=O)cc1` the normalized activity (activation) was 0.05%. `Fc1ccc(Nc2nc(NCC3CCCO3)c3ccccc3n2)cc1` (configuration not stated) was tested, and the normalized activity (activation) was -0.11%. Compound `COc1cccc(OC)c1C(=O)OCC(=O)NC1CCCCC1C` (configuration not stated) has a normalized activity (activation) of -0.19%. With `Cc1cc(C)c2nc(N=C(N)N)nc(C)c2c1` the normalized activity (activation) was 1.86% (active). In the case of `Cc1ccccc1Nc1nc(-c2c(C)nc3ncccn23)cs1`, the normalized activity (activation) is reported as 0.01%. In the case of `O=C1NC(=O)C(=Cc2ccc(OC(=O)c3ccc(Cl)c(Cl)c3)cc2)C(=O)N1`, the normalized activity (activation) is reported as 0.22%. For `NC(=O)CSc1ccc2nnc(-c3ccccn3)n2n1`, the normalized activity (activation) was 69.7% (active). `O=C1CC(c2noc(-c3ccco3)n2)CN1c1ccccc1` (configuration not stated) showed a normalized activity (activation) of -0.17%. `O=C(O)CSc1ccc2nnc(-c3ccc(F)cc3)n2n1` was tested, and the normalized activity (activation) was 0.39%. Work on `CN(C)c1cccc(Nc2cc(C(=O)NC3CC3)c3ccccc3n2)c1` yielded a normalized activity (activation) of 0.31%. `CCOc1ccc2nc(N3CCC(NCCc4nc(C)c5c(n4)CCC5)CC3)nc(C)c2c1` was tested, and the normalized activity (activation) was 0.33%. Compound `CC(=O)Nc1ccc(Nc2nc(Nc3ccncn3)nc3c2ncn3-c2ccsc2)cc1` has a normalized activity (activation) of 0.77%. In the case of `CCCCOC(=O)C1=C(C)N(C)C(=O)NC1c1cc(Cl)c(O)c(OC)c1` (configuration not stated), the normalized activity (activation) is reported as -0.11%. `CC(=O)Nc1ccc(Nc2nc(Nc3ccncn3)nc3nc[nH]c23)cc1` showed a normalized activity (activation) of 0.11%. `CCOC(=O)C1=C(C)NC(=S)NC1c1cc(OC)ccc1O` (configuration not stated) showed a normalized activity (activation) of 0.11%. Compound `COC(=O)c1ccc2c(c1)N(Cc1c(C)noc1C)C(=O)C(F)(F)O2` has a normalized activity (activation) of 0.09%. With `COCCn1nnnc1C(c1cc2ccc(C)cc2[nH]c1=O)N1CCCC1` (configuration not stated) the normalized activity (activation) was -0.04%. Work on `CCOC(=O)N1CCC(NC(=O)CC2C(=O)NCCN2Cc2ccoc2)CC1` (configuration not stated) yielded a normalized activity (activation) of 0.27%. For `COc1ccc(CC(=O)NNC(=O)c2ccccc2Cl)cc1`, the normalized activity (activation) was -0.11%. Compound `COc1ccccc1C1N(Cc2ccccc2)CCN1Cc1ccccc1` has a normalized activity (activation) of 0.1%. Work on `Cc1cc(Nc2ccc(Cl)cc2)n2c(nc3ccccc32)c1C#N` yielded a normalized activity (activation) of -0.02%. Work on `COc1cccc(NC(=O)CSc2ccc(Br)cc2)c1` yielded a normalized activity (activation) of 0.07%. `Cc1noc(C)c1-c1nc(N)c2ncn(-c3ccccc3)c2n1` was tested, and the normalized activity (activation) was -0.05%. `Cc1c(-c2nc3cnccn3c2NCc2ccc(F)cc2)cnn1C` showed a normalized activity (activation) of -0.04%. Compound `CCOc1ccc(NC(C)C(=O)N/N=C/c2ccccc2O)cc1` (configuration not stated) has a normalized activity (activation) of -0.35%. `COc1cccc(C(=O)N2CCN(C(=O)c3cccc(OC)c3)CC2)c1` showed a normalized activity (activation) of 0%. With `O=C(CN1C(=O)c2cccc([N+](=O)[O-])c2C1=O)OCC(=O)c1ccc(Cl)cc1` the normalized activity (activation) was -0.01%. With `O=C(c1cnsc1)N1CCC(c2[nH]ncc2-c2ccncc2)CC1` the normalized activity (activation) was 2.18% (active). With `COc1ccc(C2CC(c3cccs3)=NN2c2ccccc2)cc1` (configuration not stated) the normalized activity (activation) was 8.78% (active). For `O=C(Nc1ccc(N2CCOCC2)cc1)c1cccc(-n2nccc2NC(=O)C2CC2)c1`, the normalized activity (activation) was 0.06%. `Cc1cccc(NC(=O)c2ccccc2Nc2ccc(S(=O)(=O)C(F)(F)F)cc2[N+](=O)[O-])c1` showed a normalized activity (activation) of 0.06%. For `CCCCNc1ncc2c(n1)c(=O)c(C#N)c1[nH]c3ccccc3c(=O)n12`, the normalized activity (activation) was 2.15% (active). `COc1cccc(-c2nc(-c3ccccc3)c(-c3ccccc3)[nH]2)c1O` gave a normalized activity (activation) of -0.07%. `O=C(COc1ccc(Cl)cc1)NNC(=O)C(Cc1ccccc1)N1C(=O)c2ccccc2C1=O` (configuration not stated) showed a normalized activity (activation) of 0.06%. `CCOC(=O)CC(C(C)C)N(Cc1ccc(F)cc1)C(=S)Nc1cccc(C)c1` (configuration not stated) was tested, and the normalized activity (activation) was 0.07%. Compound `C[C@@H](c1ccccc1)n1c(=O)[nH]c2ncc(-c3ccccc3)nc21` has a normalized activity (activation) of 0.05%. Compound `O=C1NC(=O)N(c2ccc(Br)cc2)C(=O)/C1=C\C=C\c1ccco1` has a normalized activity (activation) of -0.18%. With `Cc1ncn(-c2ccc(Nc3cc(-c4nocc4-c4ccccn4)ccn3)cc2)n1` the normalized activity (activation) was 2.76% (active). Work on `O=C1CCCC2=C1C(c1cccnc1)Nc1ccc3ncccc3c12` (configuration not stated) yielded a normalized activity (activation) of -0.33%. Compound `CCOc1ccc2c(=O)c(Oc3ccccc3)c(C(F)(F)F)oc2c1C` has a normalized activity (activation) of 0.9%. With `O=C(COc1cccc([N+](=O)[O-])c1)N/N=C/c1ccc(O)c([N+](=O)[O-])c1` the normalized activity (activation) was -0.11%. Compound `COCC(C)NC(=O)c1ccccc1I` (configuration not stated) has a normalized activity (activation) of 0.14%. With `O=C(Cc1ccccn1)N1CCCC(c2nc(N3CCOCC3)ncc2-c2ccncc2)C1` (configuration not stated) the normalized activity (activation) was -0.05%.
